Results reported in PubChem BioAssay AID463173 (ICCB-Longwood Screening Facility, Harvard Medical School, 2010).
The whole screen tested about 52,000 compounds, of which about 4,300 (8.3%) were called active. Rule as the data show it: active = survival mostly below about 52% (no sharp cut-off); inactive = mostly above about 56%. Many of the other results were omitted from the sample, so actives are more common in it than they were.

What follows are compounds tested on DeltatarO mutant (assay: S. aureus survival, RN4220 and DeltatarO strains – OD600, teichoic acid synthesis inhibitors, primary screen (AID 463173)). Details: S. aureus RN4220 wild type/DeltatarO growth, OD600, 18 h, hits give low values, screened at 18.75 µg/mL (by protocol).

SMILES	survival
CCOc1ccc(S(=O)(=O)N2CCN(c3cc(Cl)ccc3Cl)CC2)c2ccccc12	64% (inactive)
Cn1c(Nc2ccc(Cl)cc2)cc(=O)n(C)c1=O	93% (inactive)
CCCCCNS(=O)(=O)c1ccc(N2CCCCS2(=O)=O)cc1	77% (inactive)
Cc1ccc(NC(=O)c2cc(S(=O)(=O)NC3CCCCCC3)ccc2F)cc1F	92% (inactive)
CCc1ccc(NC(=O)c2ccc(F)c(S(=O)(=O)N(C)C3CCCCC3)c2)cc1	84% (inactive)
Cc1ccc2cccc(NC(=O)c3ccc(-c4ccc(Cl)cc4Cl)o3)c2n1	67% (inactive)
CCCCN(CCCC)C1=C(C(=O)c2ccccc2)N(C)S(=O)(=O)c2ccccc21	72% (inactive)
CC(C)c1nnc(N2C(=O)c3oc4ccccc4c(=O)c3C2c2ccccc2F)s1 (stereo not drawn)	64% (inactive)
CC1(c2ccc(Cl)cc2)CC(C)(C)N(C(=O)c2cccc(F)c2)c2ccccc21 (stereo not drawn)	11% (active)
Cc1cc(O)c(C(c2ccc(F)cc2)N2CCCCC2)c(=O)n1Cc1ccco1 (stereo not drawn)	75% (inactive)
CCN(CC)CCCNc1nc(C)nc2c1nnn2Cc1ccccc1	94% (inactive)
C=CCn1cc(/C=C(/C#N)C(=O)OCC)c2ccccc21	83% (inactive)
COc1ccc(NC(=O)CN2C(=O)C(=O)c3ccccc32)c(OC)c1	52% (active)
Cc1cccc(-c2nnc(SCC(=O)N3CCCc4ccccc43)o2)c1	11% (active)
COc1ccccc1OCC(=O)NCC(c1ccc(Cl)cc1)N1CCCCC1 (stereo not drawn)	61% (inactive)
Cc1ccc(CN2C(=O)c3ccccc3Sc3ccc(C(=O)NCCCN4CCOCC4)cc32)cc1	126% (inactive)
Cc1cccc(CC(=O)NC2CC(=O)N(c3ccccc3)C2)c1 (stereo not drawn)	-5% (active)
CCOc1ccc(CNC(=O)Cc2ccc(NC(=O)N3CCSc4ncccc43)cc2)cc1	96% (inactive)
Cc1cccc2c(=O)c(N)c[nH]c12	105% (inactive)
CCOc1cc(CNCCSc2nnnn2C)cc(Cl)c1OCc1ccc(Cl)cc1	2% (active)
COc1ccc(CCNC(=O)c2ccc(Cn3c(=O)c4ccccc4n(CC(=O)C(C)(C)C)c3=O)cc2)cc1OC	86% (inactive)
Cc1ccc(Cn2nnc3c(=O)[nH]c(C4CCN(C(=O)Cc5ccccc5F)CC4)nc32)cc1	69% (inactive)
COc1cc(C(CC(=O)Nc2ncccc2C)N2Cc3ccccc3C2=O)cc(OC)c1OC (stereo not drawn)	79% (inactive)
O=c1c2nncn2ccn1-c1ccc(F)c(F)c1	90% (inactive)
Cn1c(CNc2ccc(Cl)cc2)nnc1SCc1ccc(Cl)cc1	68% (inactive)
O=C(C1CCCCC1)N(Cc1cccnc1)c1nc2c(F)cc(F)cc2s1	88% (inactive)
COc1cc(OC)cc(C(=O)Nc2ccc3nc(N4CCCCC4)cc(C)c3c2)c1	31% (active)
CCC(=O)Nc1nnc(S(=O)(=O)N(C)Cc2ccccc2)s1	87% (inactive)
